{"source": "PubChem BioAssay (NCI)", "note": "Compounds without any hit were thinned out: in the full panel of roughly 79,000, 15% have a hit. The source made the active and inactive calls. No stated cut-off is given here; in the data, active means growth inhibition above about 70%; inactive means the rest.", "data": [{"test": "NCI Yeast Anticancer Drug Screen. Data for the sgs1 mgt1 strain (AID 161);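 further: 0% = growth of cultures given vehicle only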", "conditions": "S. cerevisiae sgs1 mgt1 strain, at 50.0 µM, hits give high values", "summary_of_the_method": "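Percent growth inhibition was derived by comparing compound-exposed mutant yeast with vehicle-exposed cultures. The strain carries alterations in DNA damage repair.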", "values": [{"compound": "O=C1C2=C(Nc3ccccc3N2)OC1c1ccccc1Cl", "note": "(stereo not given)", "growth inhibition": "-22.1% (inactive)"}, {"compound": "CCOC(=O)CNC(=O)C(Cc1ccccc1)NC(=O)c1ccccc1NC(=O)c1ccccc1", "note": "(stereo not given)", "growth inhibition": "4.3% (inactive)"}, {"compound": "O=C(Nc1ccc(Cl)cc1)c1cccnc1", "growth inhibition": "32.8% (inactive)"}, {"compound": "O=C(O)CCC(=O)NNC(=O)CCC(=O)O", "growth inhibition": "4.15% (inactive)"}, {"compound": "CN(C)Cc1[nH]c2ccccc2c1Sc1ccccc1", "growth inhibition": "24.6% (inactive)"}, {"compound": "COc1ccc(S(=O)(=O)N/N=C/C(=O)OCOC(=O)C(C)(C)C)cc1", "growth inhibition": "-5.1% (inactive)"}, {"compound": "c1ccc(C2=NOCC3(c4ccccc4)OC23)cc1", "note": "(stereo not given)", "growth inhibition": "20.7% (inactive)"}, {"compound": "CCCCCCCCC(C)C", "growth inhibition": "-0.3% (inactive)"}, {"compound": "S=c1ncnc2cc3[nH][nH]cc3cc12", "growth inhibition": "-5.35% (inactive)"}, {"compound": "O=C(O)c1ccc([C@@H]2C(=O)N(O)[C@@H]3C=CC[C@@H]32)cc1", "growth inhibition": "-7.45% (inactive)"}, {"compound": "COc1ccc(C)c(CN(C)C)c1", "growth inhibition": "8.35% (inactive)"}, {"compound": "COc1ccc(Cc2cc(O)c(OC)cc2O)cc1", "growth inhibition": "38.4% (inactive)"}, {"compound": "C=CCN=C1NC(=O)C(CC(=O)Nc2cccc(Cl)c2)S1", "note": "(stereo not given)", "growth inhibition": "-34.2% (inactive)"}, {"compound": "CC(C)(C)NCCCCCO", "growth inhibition": "16.1% (inactive)"}, {"compound": "CC(C)CC(=O)NC(Nc1ccc(S(=O)(=O)Nc2ncccn2)cc1)(C(F)(F)F)C(F)(F)F", "growth inhibition": "14.3% (inactive)"}, {"compound": "Oc1ccccc1-c1n[nH]c(=S)n1/N=C/c1ccc(-c2ccc(Br)cc2)o1", "growth inhibition": "-29.2% (inactive)"}, {"compound": "NC1=NCC(c2ccccn2)C1c1ccc(F)cc1", "note": "(stereo not given)", "growth inhibition": "1.1% (inactive)"}, {"compound": "COc1cc(C2=N/C(=C\\c3cc(Cl)cc(Cl)c3O)C(=O)O2)cc(OC)c1OC", "growth inhibition": "2.85% (inactive)"}, {"compound": "COc1ccc(OC)c2c(NCCNCCO)cc(NCCNCCO)nc12", "growth inhibition": "-15.7% (inactive)"}, {"compound": "Nn1cnc2nccnc2c1=O", "growth inhibition": "-10.7% (inactive)"}, {"compound": "CSc1nc(NC2OCC(O)C(O)C2O)cc(=O)n1C", "note": "(stereo not given)", "growth inhibition": "7.4% (inactive)"}]}, {"test": "NCI Yeast Anticancer Drug Screen. Data for the cln2 rad14 strain (AID 165);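 further: 0% = growth equal to vehicle treated cultures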", "conditions": "S. cerevisiae cln2 rad14 strain, at 50.0 µM, hits give high values", "summary_of_the_method": "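Yeast carrying cln2 and rad14 alterations (cell cycle control and DNA damage repair) were exposed to compounds. Growth inhibition was measured against vehicle-treated controls.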", "values": [{"compound": "CN(C)C1=C(c2ccccc2)C(=O)C(c2ccccc2)=C1c1ccccc1", "growth inhibition": "-32.3% (inactive)"}, {"compound": "COc1ccc(N2C(=O)CC(c3c[nH]c4ccccc34)C2=O)cc1", "note": "(stereo not given)", "growth inhibition": "6.9% (inactive)"}, {"compound": "BrCCC[n+]1ccc2ccccc2c1-c1nccc2ccccc12", "growth inhibition": "33.2% (inactive)"}, {"compound": "CC#CCCCC1(C)CCNC1=S", "note": "(stereo not given)", "growth inhibition": "21.9% (inactive)"}, {"compound": "Cc1nc([N+](=O)[O-])cn1/C=C/Cn1cc([N+](=O)[O-])nc1C", "growth inhibition": "6.65% (inactive)"}, {"compound": "CCCOC(=O)C(O)Cc1ccccc1", "note": "(stereo not given)", "growth inhibition": "-0.35% (inactive)"}, {"compound": "Nc1c(N=Nc2ccccc2)cc(S(=O)(=O)O)c2ccccc12", "growth inhibition": "6.65% (inactive)"}, {"compound": "CC(C)C1CCC2(C)C(CCC3C4(C)CCCC32OC4)C1", "note": "(stereo not given)", "growth inhibition": "-25.1% (inactive)"}, {"compound": "FC(F)(Br)C(F)(Cl)Br", "note": "(stereo not given)", "growth inhibition": "17.4% (inactive)"}, {"compound": "CCN1N=Nc2ccccc2NC1=O", "growth inhibition": "4.5% (inactive)"}, {"compound": "CCCCn1cnc2c(SCCNC(=O)N(C)N=O)ncnc21", "growth inhibition": "-45.3% (inactive)"}, {"compound": "COc1ccc(N)c(C(O)CCNC(C)=O)c1", "note": "(stereo not given)", "growth inhibition": "-7.5% (inactive)"}, {"compound": "O=c1[nH]c(=O)c2nc3cc(-c4ccc5nc6[nH]c(=O)[nH]c(=O)c6nc5c4)ccc3nc2[nH]1", "growth inhibition": "54% (inactive)"}, {"compound": "CCCCN1CSC(=S)N(CCCC)C1", "growth inhibition": "-10.4% (inactive)"}, {"compound": "CCCCCCC(O)C/C=C/CCCCCC/C(C(=O)OC)=C(/O)C(=O)OCC", "note": "(stereo not given)", "growth inhibition": "-27.6% (inactive)"}, {"compound": "CC1=C(C)C(=O)OC1", "growth inhibition": "6% (inactive)"}, {"compound": "Cc1ccccc1NCc1ccccc1", "growth inhibition": "-29.8% (inactive)"}, {"compound": "CCC[n+]1ccccc1C", "growth inhibition": "1.35% (inactive)"}, {"compound": "CNC(=O)c1ccc(/C=C/c2c[nH]c3ccccc23)[n+](C)c1", "growth inhibition": "-11.2% (inactive)"}, {"compound": "O=C1C2=C(Nc3ccccc3N2)OC1c1ccccc1Cl", "note": "(stereo not given)", "growth inhibition": "6.7% (inactive)"}, {"compound": "CCOC(=O)CNC(=O)C(Cc1ccccc1)NC(=O)c1ccccc1NC(=O)c1ccccc1", "note": "(stereo not given)", "growth inhibition": "13.3% (inactive)"}, {"compound": "O=C(Nc1ccc(Cl)cc1)c1cccnc1", "growth inhibition": "-8.5% (inactive)"}, {"compound": "O=C(O)CCC(=O)NNC(=O)CCC(=O)O", "growth inhibition": "-8.45% (inactive)"}, {"compound": "CN(C)Cc1[nH]c2ccccc2c1Sc1ccccc1", "growth inhibition": "6.2% (inactive)"}, {"compound": "COc1ccc(S(=O)(=O)N/N=C/C(=O)OCOC(=O)C(C)(C)C)cc1", "growth inhibition": "8.55% (inactive)"}, {"compound": "c1ccc(C2=NOCC3(c4ccccc4)OC23)cc1", "note": "(stereo not given)", "growth inhibition": "-14.8% (inactive)"}, {"compound": "CCCCCCCCC(C)C", "growth inhibition": "10.8% (inactive)"}, {"compound": "S=c1ncnc2cc3[nH][nH]cc3cc12", "growth inhibition": "-33.5% (inactive)"}, {"compound": "O=C(O)c1ccc([C@@H]2C(=O)N(O)[C@@H]3C=CC[C@@H]32)cc1", "growth inhibition": "19.7% (inactive)"}]}]}
